High-throughput results (PubChem)
ELG1 repair inh: inhibitors of ELG1-dependent DNA repair in HEK293T cells | Potency, µM (highest dose often 46.1 µM), usual class: inhibitors | HEK293T ELG1-luciferase reporter, luminescence, 16 h; DNA damage induced by 5-fluorouridine | 2.3% of 330,000 active; also: nearly all actives have a fitted effect of over 55% in size
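Cells (2,000 per well) received 5-fluorouridine plus test compound or DMSO and were incubated 16 hr at 37 °C, 5% CO2. Luciferase activity was read by luminescence 30 min after ONE-Glo addition; signal suppression marked inhibition of damage-induced ELG1 function.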
Nrf2 activator: Nrf2 pathway activation | AREc32 ARE-luciferase reporter (MCF7-derived line), luminescence, 24 h | Potency, µM (doses to about 46.1 µM), usual class: activators | 0.31% of 410,000 active | AID 624171; also: nearly all actives have a fitted effect of over 65% in size
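Quantitative high-throughput format: AREc32 reporter cells, 1000 per well, received compound by pin transfer and were incubated 24 hr at 37 deg C, 5% CO2, before Steady-Glo luminescence detection.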
mIDH1 inhibitor: inhibitors of human mutant IDH1 R132H; O75874; IDH1-R132H enzyme, NADPH consumption, diaphorase/resazurin fluorescence; Potency, µM (highest dose often 76.6 µM), most hits filed as inhibitors; 0.093% of 390,000 active; also: nearly all actives have a fitted effect of over 65% in size
Target sequence (O75874 whole entry R132H, stated change not applied): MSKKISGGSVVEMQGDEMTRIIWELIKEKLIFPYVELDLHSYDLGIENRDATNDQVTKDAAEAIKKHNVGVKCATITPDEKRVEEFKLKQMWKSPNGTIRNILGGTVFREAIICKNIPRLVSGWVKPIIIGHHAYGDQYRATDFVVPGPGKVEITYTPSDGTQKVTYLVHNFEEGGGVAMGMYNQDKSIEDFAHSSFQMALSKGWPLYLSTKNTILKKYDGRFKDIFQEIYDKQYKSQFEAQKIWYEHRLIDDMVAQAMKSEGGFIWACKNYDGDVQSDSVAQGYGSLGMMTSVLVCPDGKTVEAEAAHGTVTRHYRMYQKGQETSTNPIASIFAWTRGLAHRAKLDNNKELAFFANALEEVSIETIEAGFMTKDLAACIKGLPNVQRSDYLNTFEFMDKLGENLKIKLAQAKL
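IDH1-R132H (0.5 ug/mL) preincubated 30 min with compound, then NADPH (0.016 mM) and alpha-KG (2 mM) added; 80 min at RT, pH 7.5. Remaining NADPH coupled via diaphorase/resazurin to fluorescence (540/590 nm); concentration-response curves normalized to no-enzyme control.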
Nrf2 inh: blocks Nrf2 signaling; A549 ARE-Fluc reporter, luciferase luminescence, 18-24 h; Potency, µM (doses to about 46 µM), hits mostly inhibitors; 2.1% of 360,000 active; AID 504444; also: nearly all actives have a fitted effect of over 60% in size
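In this cell-based qHTS, ARE-driven firefly luciferase in A549 cells reports Nrf2 activity; the luminescent signal after BugLite lysis is the measured value, with a prior CellTiter-Fluor read for cell health.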
A549 tox: kills or reduces viability of A549 cells in Nrf2 counter-screen. AID 504648. 0.16% of 390,000 active. Potency, µM (top dose mostly 46 µM), usual class: inhibitors. A549 ARE-Fluc cells, CellTiter-Fluor viability, 18-24 h
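Cytotoxicity counterscreen: CellTiter-Fluor fluorescence was measured in A549 ARE_Fluc cells after 18-24 h of compound exposure in a concentration series. The subsequent BugLite luminescent read reports ARE-luciferase activity.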
Each line names hits and unclear results; the compound was inactive in the other large screens. A selection: hits, their analogues and other compounds. The true share with any hit is near 3.8%. Calls follow the shape of the dose curve; as a rule, active = well fitted curve in the direction sought with a large enough effect; inconclusive = small, poorly fitted or top-dose-only effect, or another doubt; inactive = no such curve, though single readings can be large; an effect the other way counts as inactive or inconclusive.

O=C(CCCCCNC(=O)c1ccccc1Br)N=Nc1c(O)[nH]c2ccccc12	ELG1 repair inh 9.2µM
Cc1ccc(NS(=O)(=O)c2cccc(C(=O)Nc3cccnc3)c2)c(C)c1	ELG1 repair inh inconclusive, Nrf2 inh 8.2µM
CCN(CC(=O)Nc1ccccc1C(F)(F)F)C(=O)c1ccc(NC(=O)c2cccs2)cc1	none (no result: ELG1 repair inh, Nrf2 inh, A549 tox)
O=C(Nc1cccc(Cl)c1Cl)c1ccc2c(c1)N(Cc1cccc(Cl)c1)C(=O)c1ccccc1S2=O (stereo not drawn)	none (no result: ELG1 repair inh, Nrf2 inh)
O=C(Nc1cc(S(=O)(=O)N2CCOCC2)ccc1N1CCOCC1)c1cc2c(s1)CCC2	ELG1 repair inh inconclusive
CCCC(=O)N1CCN(c2ccc(NC(=S)NC(=O)c3cccc(C)c3)cc2)CC1	ELG1 repair inh 16µM, Nrf2 inh 15µM
COc1ccc(CN2CCN(C(=O)CCC(=O)Nc3nnc(C4CCCCC4)s3)CC2)cc1F	ELG1 repair inh 5.8µM, Nrf2 inh inconclusive
O=C(Nc1ccccc1F)c1ccc(-c2cccc([N+](=O)[O-])c2)o1	ELG1 repair inh inconclusive, Nrf2 activator 1.4µM, Nrf2 inh inconclusive
CCN(C[C@H]1N[C@@](CC)(C(=O)OC)[C@H]2C(=O)N(C)C(=O)[C@@H]12)C(=O)Nc1ccccc1	none
NC(=O)c1nc(Nc2ccccc2)sc1NC(=O)c1ccccc1Br	Nrf2 activator inconclusive (no result: ELG1 repair inh, Nrf2 inh)
CCCCCCn1nc(C(=O)Nc2nc3c(s2)CCCC3)c2ccccc2c1=O	ELG1 repair inh inconclusive
CCN(CC)S(=O)(=O)c1cccc(S(=O)(=O)c2cccc(S(=O)(=O)N(CC)CC)c2)c1	ELG1 repair inh 8.9µM, Nrf2 inh 9.2µM
Cc1ccccc1OCC(=O)NCC(=O)OC(c1ccccc1)c1ccccc1	none (no result: ELG1 repair inh, Nrf2 activator, mIDH1 inhibitor)
CS(=O)(=O)c1ccc2nc(NC(=O)C3=NN(c4ccccc4)C(=O)CC3)sc2c1	none
Cc1ccc(NS(=O)(=O)c2ccc3[nH]c(=O)[nH]c3c2)cc1C	none (no result: ELG1 repair inh, Nrf2 activator, mIDH1 inhibitor)
COc1ccc(-c2csc(NC(=O)C3CC(=O)N(Cc4ccco4)C3)n2)cc1 (stereo not drawn)	Nrf2 inh inconclusive
CCCCCn1c(C(C)NC(=O)c2ccccc2)nc2ccccc21 (stereo not drawn)	none (no result: ELG1 repair inh)
O=S(=O)(c1ccc(-c2csc(-c3cccnc3)n2)cc1)N1CCCCC1	ELG1 repair inh 23µM, Nrf2 inh 21µM
CCN(CC)c1ccc2nc3ccc(N)cc3[n+](-c3ccccc3)c2c1	ELG1 repair inh inconclusive, Nrf2 inh 14.6µM, A549 tox 18.4µM
O=C(COC(=O)c1ccc(OC(F)F)cc1)NCc1cccs1	none
CCN(CC)S(=O)(=O)c1cccc(S(=O)(=O)N2CCCCC2)c1	none
O=C1CC(c2nc3ccccc3n2CCCCOc2ccccc2)CN1c1ccccc1Cl (stereo not drawn)	Nrf2 inh inconclusive (no result: ELG1 repair inh)
O=C(N/C(C(=O)N1CCOCC1)=C(\Sc1ncccn1)c1ccccc1)c1ccccc1	ELG1 repair inh 23µM
COc1ccc(CCC(C)NC(=O)Cc2ccc(OC)c(OC)c2)c(OC)c1 (stereo not drawn)	ELG1 repair inh 18µM, Nrf2 inh inconclusive
CC(=O)c1cccc(Nc2nc(-c3cccc([N+](=O)[O-])c3)cs2)c1	ELG1 repair inh inconclusive, Nrf2 activator inconclusive, Nrf2 inh inconclusive
CCOC(=O)c1c(C)nc2c(c1C)/C(=N/O)CC(C)(C)C2	ELG1 repair inh 18µM
C=CCn1c(SCc2c(C)noc2C)nc2sc3c(c2c1=O)CCCCC3	ELG1 repair inh inconclusive, Nrf2 inh 16µM
Cc1cccc(N(C(=O)c2sc(C)nc2C)C(C(=O)NCc2ccco2)c2ccccc2)c1 (stereo not drawn)	Nrf2 inh inconclusive
Cc1csc(NC(=O)c2ccc(S(=O)(=O)N(C)c3ccccc3)cc2)n1	ELG1 repair inh 23µM (no result: Nrf2 inh)
COc1cc(C(=O)NCC(c2cccs2)S(=O)(=O)c2ccc(F)cc2)cc(OC)c1OC (stereo not drawn)	none (no result: ELG1 repair inh, Nrf2 inh)
CN1CCN(c2ncnc3c2ncn3[C@H]2CN(Cc3ccco3)C[C@@H](CO)O2)CC1	none (no result: ELG1 repair inh, mIDH1 inhibitor, Nrf2 inh, A549 tox)
CCN1C(=O)[C@H]2[C@@H](c3ccc(-c4ccccc4)cc3)N3CCC[C@@]3(C(=O)OC)[C@H]2C1=O	ELG1 repair inh inconclusive, Nrf2 inh 15µM
